# IMPase Li inh: qHTS Assay for Identifying the Cell-Membrane Permeable IMPase Inhibitors: Potentiation with Lithium; CHO-M1 cells, IP1 TR-FRET (IP-One), carbachol + lithium; Potency, µM (top dose mostly 59.4 µM), inactives show at the highest dose activity, negative = IMPase inhibition, hits mostly inhibitors; actives 0.35% (n = 210,000);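 also: IP1 builds up when IMPase is blocked and the TR-FRET signal falls; potency is read from the fitted curve at half-maximal effect; plate controls were basal vehicle for no effect and high inhibitor control for full effect; nearly all actives have a fitted effect of over 50% in size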
#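 CHO-M1, 2000 cells/well, 16–30 h culture; cpd + low Li+, 30 min 37C; lysis with d2-IP1/Eu-anti-IP1 Ab, 10 min RT; TR-FRET 665/620 ratio and 620 channel; AC50 via Hill.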
# HPGD inh: qHTS Assay for Inhibitors of HPGD (15-Hydroxyprostaglandin Dehydrogenase) | 15-hydroxyprostaglandin dehydrogenase [NAD(+)] (Homo sapiens), P15428 | purified HPGD, NADH fluorescence kinetic, PGE2 substrate | Potency, µM, for the others: at the highest dose activity change, negative = inhibition, hits mostly inhibitors | actives 4.3% (n = 150,000) | AID 894, 2007; active = well fitted inhibition curve with a large enough effect, not every such curve was filed as active; inconclusive = small, poorly fitted or top-dose-only effect, or another doubt; inactive = no such curve, though single readings can be large or run the other way; also: potency is read from the fitted curve at half-maximal effect
#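 NADH formation kinetics: reaction with 30 uM PGE2 and 1 mM NAD+ (final), 20 nM enzyme, Tris-HCl pH 8 with Tween 20, after 15 min compound preincubation at room temperature. Fluorescence change, last versus first of five reads.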
# IMPase inh: qHTS Assay for Identifying the Cell-Membrane Permeable IMPase Inhibitors. Inositol monophosphatase 1 (Rattus norvegicus), P97697. CHO-M1 cells, IP1 accumulation, HTRF TR-FRET ratio. inhibition (IP1 accumulation), % at 46.1 µM. 120,000 tested, under 10 active. AID 901, 2007; active = well fitted curve in the direction sought with a large enough effect in the signal ratio, not every such curve was filed as active; inconclusive = small, poorly fitted or top-dose-only effect, or a change in a side signal; inactive = no such curve, though single readings can be large or run the other way; the % refers to the signal ratio;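 also: cells stimulated with carbachol in lithium chloride buffer; plate controls were DMSO basal wells for no effect and reference inhibitor wells for full effect; higher means more IMPase inhibition seen as more IP1 and lower FRET ratio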
#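 Seeded CHO-M1 cells were dosed with compound at up to 46 uM, stimulated with carbachol for 30 min, then lysed in IP-One detection reagents. Higher IP1 lowers the TR-FRET signal.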
# ALDH1A1 block: qHTS Assay for Inhibitors of Aldehyde Dehydrogenase 1 (ALDH1A1); Aldehyde dehydrogenase 1A1 (Homo sapiens), P00352; Purified ALDH1A1, NADH fluorescence, propionaldehyde substrate; Potency, µM (highest dose often 75.3 µM), for the others: top-dose activity, negative = inhibition, hits mostly inhibitors; actives 7.3% (n = 220,000); active = well fitted inhibition curve with a large enough effect, not every such curve was filed as active; inconclusive = small, poorly fitted or top-dose-only effect, or another doubt; inactive = no such curve, though single readings can be large or run the other way;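 also: potency is read from the fitted curve at half-maximal effect; plate controls were no enzyme wells and a reference inhibitor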
# ALOX12 inhib: qHTS Assay for Inhibitors of 12-hLO (12-human lipoxygenase); Polyunsaturated fatty acid lipoxygenase ALOX12 (Homo sapiens), P18054; purified 12-hLO, xylenol orange hydroperoxide absorbance; Potency, µM (highest dose often 57.1 µM), inactives show at the highest dose activity change, negative = inhibition, actives largely listed as inhibitors; actives 0.12% (n = 150,000); AID 1452, 2008; also: potency is read from the fitted curve at half-maximal effect; nearly all actives have a fitted effect of over 55% in size
# Target sequence (P18054 whole entry, looked up): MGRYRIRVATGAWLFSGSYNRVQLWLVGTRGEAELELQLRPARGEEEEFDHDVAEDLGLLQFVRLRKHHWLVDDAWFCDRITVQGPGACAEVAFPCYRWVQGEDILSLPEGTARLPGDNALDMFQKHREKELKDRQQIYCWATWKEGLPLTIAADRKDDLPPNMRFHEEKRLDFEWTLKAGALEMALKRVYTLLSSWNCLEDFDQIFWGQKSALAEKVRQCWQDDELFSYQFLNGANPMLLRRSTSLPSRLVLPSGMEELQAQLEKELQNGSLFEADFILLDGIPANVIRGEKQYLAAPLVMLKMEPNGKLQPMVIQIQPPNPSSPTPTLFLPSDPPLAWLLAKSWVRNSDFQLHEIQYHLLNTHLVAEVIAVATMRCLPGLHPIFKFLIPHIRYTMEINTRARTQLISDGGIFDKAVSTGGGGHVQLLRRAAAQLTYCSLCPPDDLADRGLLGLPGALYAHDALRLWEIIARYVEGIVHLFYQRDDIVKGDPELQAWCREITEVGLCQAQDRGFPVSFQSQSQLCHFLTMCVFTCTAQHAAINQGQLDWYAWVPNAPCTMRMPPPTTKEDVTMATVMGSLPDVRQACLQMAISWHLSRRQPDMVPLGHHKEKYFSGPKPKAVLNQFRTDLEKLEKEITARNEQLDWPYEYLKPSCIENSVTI
#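 Xylenol orange chromogenic assay: hydroperoxide from 12hLO oxidises Fe(II), giving red-shifted Fe(III)-XO absorbance. Conditions: 150 nM enzyme, 40 uM arachidonic acid, 25 mM Hepes pH 7.0, 0.01% Triton X-100, 30 min, room temperature.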
# PNC assembly inh: High Content Assay for Compounds that inhibit the Assembly of the Perinucleolar Compartment | PC3M PTB-GFP, PNC prevalence imaging, 16 h; active compounds read low | activity change (PNC), negative = inhibition, % at 10 µM | actives 3.1% (n = 140,000) | AID 2417, 2010;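 active = readout at or below -70, meaning at least 70% loss of cells showing the perinucleolar compartment, a nuclear body marking cancer cells; inconclusive = readout between -30 and a set limit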;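 also: plate controls were DMSO wells for no effect and camptothecin positive control wells for full effect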
#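 Read-out is percentage of cells bearing a perinucleolar compartment, from automated 20x imaging of fixed, Hoechst-stained PC3M PTB-GFP cells. Cells were seeded 4 h, then exposed 16 h to compound (23 nl of library stock) in duplicate plates.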
# The depositor's hits bear a star; ? = inconclusive; nt = no result shown; [ ] = another dose, or the depositor's remark. Hits are enriched below; roughly 11% of the tested compounds scored in any of these assays. Unless noted, calls follow the shape of the dose curve; as a rule, active = well fitted curve in the direction sought with a large enough effect; inconclusive = small, poorly fitted or top-dose-only effect, or another doubt; inactive = no such curve, though single readings can be large; an effect the other way counts as inactive or inconclusive. Unless noted, % is scaled to controls: 0 for no effect and ±100 for the full control effect.
SMILES,IMPase Li inh,HPGD inh,IMPase inh,ALDH1A1 block,ALOX12 inhib,PNC assembly inh
COc1ccc(-c2c(C#N)c(SCC(=O)Nc3ccc(Br)cc3)nc(C)c2C(=O)Nc2ccccc2)cc1,nt,nt,1,nt,nt,nt
CCOc1ccc(C2C(C(=O)c3ccco3)=C(O)C(=O)N2CCCn2ccnc2)cc1 (stereo unspecified),-15%[38.3 µM],-11%,-1,?,-12%,?
CC(=O)Nc1ccc(-c2csc(NC(C)c3ccccc3)n2)cc1 (stereo unspecified),-4%,nt,nt,18µM*,nt,nt
C=CCn1c(CCCOc2ccc(Cl)cc2Cl)n[nH]c1=S,7%,?,nt,-12%,-22%,-11
N=C(N)c1ccc(/C=C/c2ccc(C(=N)N)cc2O)cc1,nt,nt,nt,-3%,nt,nt
CC1=NN(c2ccc([N+](=O)[O-])cc2)C(=O)C1[N+](=O)[O-] (stereo unspecified),15%,-24%,nt,?,nt,nt
O=C(NCc1cccnc1)c1cccn2c(=O)c3sccc3nc12,26%[38.3 µM],?,6,?,1%,-24
O=C(O)C1CC(O)CN1c1nc(Cl)ccc1[N+](=O)[O-] (stereo unspecified),4%,nt,nt,1%,nt,nt
Cc1cc(/C=N/NC(=O)Cn2c3ccccc3c(=O)c3ccccc32)c(C)n1-c1ccc(Cl)cc1,-6%,?,10,?,-1%,-88*
Cc1cccc2sc(NC(=O)c3ccc(NS(=O)(=O)c4cccs4)cc3)nc12,-7%,?,nt,?,-3%,-84*
c1ccc(N/N=C(\Cc2nc3ccccc3[nH]2)c2ccccc2)cc1,10%,?,nt,28µM*,-6%,8
COc1ccc(N2CC(C)Cn3c2nc2c3c(=O)n(Cc3ccccc3)c(=O)n2C)c(OC)c1 (stereo unspecified),6%,nt,nt,32µM*,nt,nt
COc1cc(/C=C/C(=O)N2CCN(c3n[nH]c(=O)[nH]c3=O)CC2)cc(OC)c1OC,-2%,nt,nt,-12%,nt,nt
C=CCn1c(Cc2nc3ccc(Cl)cc3[nH]2)n[nH]c1=S,16%[38.3 µM],?,7,10µM*,-23%,?
CC(=O)Oc1ccc(N2C(=O)C3C4C=CC(C5CC45)C3C2=O)cc1[N+](=O)[O-] (stereo unspecified),-2%,-29%,nt,6.3µM*,3%,-12
COC(=O)C1CSc2[nH]c(=O)sc2C1c1ccc(O)c(OC)c1 (stereo unspecified),52%[38.3 µM],?,6,2.5µM*,-24%,?
Nc1nc(CSc2nnnn2-c2ccccc2)nc(N2CCCc3ccccc32)n1,7%,?,-8,2.8µM*,-4%,?
CCC(C)(C)n1nnnc1CN1CCN(c2ccc(OC)cc2)CC1,-4%,nt,nt,?,nt,nt
CCCc1cc(=O)[nH]c(SCC(=O)NC)n1,3%[38.3 µM],-6%,1,3%,8%,31
CCOC(=O)c1c(NC(=O)COC(=O)Cn2cnc3ccccc32)sc2c1CCC(C)C2 (stereo unspecified),11%,-25%,nt,7.9µM*,-19%,23
O=C(COC(=O)[C@@H]1CC(O)CN1S(=O)(=O)c1ccc2c(c1)OCCO2)Nc1ccccc1F (stereo partly specified),-4%,nt,nt,-7%,nt,nt
Ic1ccc(N2CCN(Cc3c[nH]c4ncccc34)CC2)cc1,-7%,-14%,4,-8%,8%,nt
CO[C@@]1(NC(=O)Cc2cccs2)C(=O)N2C(C(=O)O)=C(COC(N)=O)CSC21 (stereo partly specified),8%,-9%,nt,-4%,-2%,nt
COCCNC(=S)c1ccc(Br)cc1,7%,nt,nt,8.9µM*,nt,nt
Cc1cc(/C=C2/NC(=O)NC2=O)c(C)n1C,5%,nt,nt,3%,nt,nt
